In PubChem BioAssay (EPA / NIEHS) one finds outcome and AC50 data, which are given here for 16 compounds.

Results filed as inconclusive are left out. The source holds several records for some structures; these can differ, active in one and inactive in another. Activity calls are given as the source filed them. How the source made its calls, unless noted: active means hit-call score of the fitted dose curve at least 0.9, where 1 is the maximum; inconclusive means response in the unintended direction; inactive means score below 0.9.

Assay [1] is described as follows: Tanguay_ZF_120hpf_TR_legacy: (Legacy) Oregon State University Tanguay Lab 120 Hour Post-fertilization zebrafish Assay for Touch Response (AID 2283667). Put shortly:
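5D WT embryos; static exposure to 120 hpf, 28C, sealed/dark; DMSO 0.64% v/v final. TR scored present/absent; dead embryos excluded. Pos ctrl 5uM trimethyltin chloride.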

Assay [2] is described as follows: CCTE_Padilla_ZF_144hpf_TERATOSCORE: (Legacy) CCTE's 144 Hour Post-fertilization zebrafish Assay Teratoscore, Padilla Lab (AID 2283679; active means hit-call score of the fitted dose curve at least 0.9, where 1 is the maximum; inactive means score below 0.9;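 on AC50: zebrafish embryos with chorions exposed by immersion from 6-8 hpf to 5 dpf with daily renewal; teratogenicity score from eye scoring of death hatching and malformations at 144 hpf; higher score means more developmental defects relative to DMSO baseline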). Put shortly: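 Larvae scored by eye at 144 hpf for death, hatching and malformations after a day in clean Hanks'. Before that, daily-renewed exposure at 80 uM (0.4% DMSO, 26C) from roughly 6-8 hpf through 5 dpf, 4 embryos per chemical.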

Read-out in assay [3]: organic anion transporter (SLCO1B1), SLCO1B1 (gene 10599)
The assay is described as follows: CLD_SLCO1B1_6hr: CellzDirect (CLD) Gene Expression Assay for organic anion transporter (SLCO1B1) at 6 hours (AID 2283668).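 Further: active means mRNA induction above DMSO baseline.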 Put shortly: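 Primary human hepatocytes dosed daily with test chemicals (multiple concentrations) in 0.2% DMSO vehicle; harvested at 6 h. SLCO1B1 mRNA quantified by qNPA chemiluminescence, fitted as gain-of-signal versus DMSO; cytotoxicity from phase-contrast morphology flagged alongside.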

The nature of assay [4]: CLD_ACTIN_24hr: CellzDirect (CLD) Gene Expression Assay for Baseline Control (Actin) at 24 hours (AID 2283670). The essentials:
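Primary human hepatocytes dosed over multiple concentrations with 0.2% DMSO vehicle; actin mRNA measured at 24 h by qNPA chemiluminescence. Background control endpoint, fitted as gain of signal versus DMSO.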

Read-out in assay [5]: glucuronosyltransferase (UGT1A1), UGT1A1 (gene 54658)
As to the kind of experiment: CLD_UGT1A1_6hr: CellzDirect (CLD) Gene Expression Assay for glucuronosyltransferase (UGT1A1) at 6 hours (AID 2283672). The essentials: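 Primary human hepatocytes from two donor preparations, dosed with fresh solutions in 0.2% DMSO, harvested at 6 h. UGT1A1 mRNA measured by qNPA chemiluminescence; induction fitted upward versus DMSO.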

Read-out in assay [6]: ABC Transporter (ABCB11), ABCB11 (gene 8647)
As to the kind of experiment: CLD_ABCB11_24hr: CellzDirect (CLD) Gene Expression Assay for ABC Transporter (ABCB11) at 24 hours (AID 2283674; active means hit-call score of the fitted dose curve at least 0.9, where 1 is the maximum; inactive means score below 0.9). Put shortly:
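Primary human hepatocytes were dosed daily for two days, with 0.2% DMSO vehicle. ABCB11 mRNA induction was measured at 24 hours by quantitative nuclease protection assay with chemiluminescence. Gain of signal was fitted relative to DMSO.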

Read-out in assay [7]: ABC Transporter (ABCB11), ABCB11 (gene 8647)
The assay is described as follows: CLD_ABCB11_6hr: CellzDirect (CLD) Gene Expression Assay for ABC Transporter (ABCB11) at 6 hours (AID 2283675).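 Further: hits raise ABCB11 mRNA level so AC50 marks induction.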 Put shortly: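 Human primary hepatocytes (two donor preparations) given fresh chemical daily at multiple concentrations, vehicle 0.2% DMSO. ABCB11 mRNA induction measured 6 h after dosing by qNPA chemiluminescence versus DMSO; cytotoxicity annotated from morphology.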

Assay [8] is described as follows: CLD_ACTIN_6hr: CellzDirect (CLD) Gene Expression Assay for Baseline Control (Actin) at 6 hours (AID 2283676).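 Further: active means increased actin mRNA relative to DMSO vehicle.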 The essentials: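 Primary human hepatocytes dosed with fresh chemical solutions (vehicle 0.2% DMSO), harvested at 6 h. Actin mRNA quantified by quantitative nuclease protection assay with chemiluminescent read-out, as background control relative to DMSO.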

Read-out in assay [9]: Cytochrome P450 2B6 (Homo sapiens) (UniProt P20813)
As to the kind of experiment: CLD_CYP2B6_6hr: CellzDirect (CLD) Gene Expression Assay for xenobiotic metabolism (CYP2B6) at 6 hours (AID 2283677).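 Further: actives raise CYP2B6 transcript above DMSO baseline so AC50 marks an inducer.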 The essentials: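 Primary human hepatocytes dosed with chemicals at multiple concentrations, vehicle 0.2% DMSO; CYP2B6 mRNA induction measured 6 h after dosing by quantitative nuclease protection assay with chemiluminescence, gain of signal fitted relative to DMSO.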

Read-out in assay [10]: Cytochrome P450 2C19 (Homo sapiens) (UniProt P33261)
The assay is described as follows: CLD_CYP2C19_6hr: CellzDirect (CLD) Gene Expression Assay for xenobiotic metabolism (CYP2C19) at 6 hours (AID 2283678). The essentials:
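Primary human hepatocytes from two donor preparations were dosed daily, with 0.2% DMSO as vehicle, and harvested 6 h after dosing. CYP2C19 mRNA induction was measured by qNPA chemiluminescence and fitted as gain of signal against DMSO.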

Read-out in assay [11]: Cytochrome P450 3A4 (Homo sapiens) (UniProt P08684)
The assay is described as follows: CLD_CYP3A4_6hr: CellzDirect (CLD) Gene Expression Assay for xenobiotic metabolism (CYP3A4) at 6 hours (AID 2283680). Put shortly: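 Primary human hepatocytes (two donor preparations) dosed; CYP3A4 mRNA harvested at 6 h and quantified by qNPA chemiluminescence. Gain of signal fitted against 0.2% DMSO vehicle; cytotoxicity flagged by phase-contrast morphology.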

Read-out in assay [12]: xenobiotic metabolism (CYP1A2), CYP1A2 (gene 1544)
The assay is described as follows: CLD_CYP1A2_24hr: CellzDirect (CLD) Gene Expression Assay for xenobiotic metabolism (CYP1A2) at 24 hours (AID 2283683). The essentials: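 Primary human hepatocytes from two donor preparations dosed daily with multiple concentrations of chemical, 0.2% DMSO vehicle. CYP1A2 mRNA at 24 h quantified by qNPA chemiluminescence; gain of signal analyzed relative to DMSO. Cytotoxicity flagged by phase-contrast morphology.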

Read-out in assay [13]: ABC Transporter (ABCB1), ABCB1 (gene 5243)
The assay is described as follows: CLD_ABCB1_24hr: CellzDirect (CLD) Gene Expression Assay for ABC Transporter (ABCB1) at 24 hours (AID 2283684). The essentials: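 Primary human hepatocytes, two donor preparations, dosed daily with fresh solutions; vehicle 0.2% DMSO; harvested at 24 h. ABCB1 mRNA measured by quantitative nuclease protection assay (chemiluminescence); morphology-based cytotoxicity annotated.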

Read-out in assay [14]: Broad substrate specificity ATP-binding cassette transporter ABCG2 (Homo sapiens) (UniProt Q9UNQ0)
As to the kind of experiment: CLD_ABCG2_24hr: CellzDirect (CLD) Gene Expression Assay for ABC Transporter (ABCG2) at 24 hours (AID 2283685). The essentials:
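Primary human hepatocytes were dosed daily with ToxCast chemicals at multiple concentrations (vehicle 0.2% DMSO). ABCG2 mRNA was measured at 24 h by qNPA chemiluminescence; induction was scored as gain of signal versus DMSO.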

Chain of Cytochrome P450 2C19 (Homo sapiens) (P33261 whole entry, looked up): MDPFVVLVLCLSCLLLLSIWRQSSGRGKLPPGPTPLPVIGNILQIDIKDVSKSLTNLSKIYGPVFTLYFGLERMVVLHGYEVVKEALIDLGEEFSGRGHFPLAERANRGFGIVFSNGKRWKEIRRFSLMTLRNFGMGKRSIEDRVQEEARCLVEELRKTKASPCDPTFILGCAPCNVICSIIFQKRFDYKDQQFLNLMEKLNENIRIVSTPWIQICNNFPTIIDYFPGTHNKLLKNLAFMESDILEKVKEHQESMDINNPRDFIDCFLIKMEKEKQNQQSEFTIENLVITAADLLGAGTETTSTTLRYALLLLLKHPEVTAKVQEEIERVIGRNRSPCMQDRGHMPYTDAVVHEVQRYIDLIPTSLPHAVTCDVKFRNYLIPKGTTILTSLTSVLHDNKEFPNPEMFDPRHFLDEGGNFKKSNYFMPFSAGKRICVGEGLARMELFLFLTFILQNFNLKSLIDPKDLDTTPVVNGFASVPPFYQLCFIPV
Chain of Cytochrome P450 3A4 (Homo sapiens) (P08684 whole entry, looked up): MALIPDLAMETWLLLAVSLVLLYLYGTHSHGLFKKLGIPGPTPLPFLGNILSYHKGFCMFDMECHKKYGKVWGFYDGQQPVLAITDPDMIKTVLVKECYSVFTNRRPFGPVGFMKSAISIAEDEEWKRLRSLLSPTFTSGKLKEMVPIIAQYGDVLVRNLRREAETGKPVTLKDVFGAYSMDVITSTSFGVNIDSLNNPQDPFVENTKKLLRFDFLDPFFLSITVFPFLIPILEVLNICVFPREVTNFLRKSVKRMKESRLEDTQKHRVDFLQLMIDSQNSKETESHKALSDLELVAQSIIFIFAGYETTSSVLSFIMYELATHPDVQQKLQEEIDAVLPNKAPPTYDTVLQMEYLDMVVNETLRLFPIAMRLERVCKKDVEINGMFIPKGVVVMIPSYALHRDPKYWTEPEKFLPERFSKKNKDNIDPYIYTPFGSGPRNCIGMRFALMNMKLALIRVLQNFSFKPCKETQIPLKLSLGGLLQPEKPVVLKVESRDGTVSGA
Chain of Broad substrate specificity ATP-binding cassette transporter ABCG2 (Homo sapiens) (Q9UNQ0 whole entry, looked up): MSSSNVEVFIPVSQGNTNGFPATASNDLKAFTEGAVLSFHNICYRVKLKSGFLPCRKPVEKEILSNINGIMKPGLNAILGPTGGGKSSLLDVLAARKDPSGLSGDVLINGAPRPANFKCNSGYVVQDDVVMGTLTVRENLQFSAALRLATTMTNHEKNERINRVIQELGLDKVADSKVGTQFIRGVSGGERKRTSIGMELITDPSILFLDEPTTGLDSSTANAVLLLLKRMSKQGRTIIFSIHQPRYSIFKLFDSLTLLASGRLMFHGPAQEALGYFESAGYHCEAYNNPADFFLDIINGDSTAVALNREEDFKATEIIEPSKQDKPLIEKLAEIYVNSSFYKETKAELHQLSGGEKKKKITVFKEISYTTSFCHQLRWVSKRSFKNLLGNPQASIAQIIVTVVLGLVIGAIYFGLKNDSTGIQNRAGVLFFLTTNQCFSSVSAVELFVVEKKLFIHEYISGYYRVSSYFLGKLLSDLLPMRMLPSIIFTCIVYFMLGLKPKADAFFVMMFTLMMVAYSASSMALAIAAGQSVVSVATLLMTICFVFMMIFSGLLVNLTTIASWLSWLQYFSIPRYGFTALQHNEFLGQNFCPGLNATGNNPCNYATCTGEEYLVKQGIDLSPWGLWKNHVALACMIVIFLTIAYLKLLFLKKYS

As for `Cc1cc(O)ccc1Cl`, the compound was called inactive in [1]. Further, in assay [2], the AC50 was 112 µM (active).

On to `CC(c1ccc(O)cc1)(c1ccc(O)cc1)c1ccc(O)cc1`, for which, in assay [2], the outcome was inactive.

As to `Nc1ccc(-c2ccc(N)cc2)cc1`, in assay [1], the call was inactive. For the same compound, the half-maximal activity concentration (AC50) in [2] was 33 µM (active).

With `Clc1ccc(C(c2ccccc2Cl)C(Cl)(Cl)Cl)cc1` (configuration not stated), the AC50 in assay [2] is 16.1 µM (active).

As to `O=C(NC(=O)c1cc(F)c(F)cc1Cl)Nc1cc(F)ccc1N1CCC(C(=O)O)CC1`, the result in [1] was inactive. Moreover, the AC50 in assay [2] is 31 µM (active).

As for `CC(C)(O)C(=O)Nc1ccc([N+](=O)[O-])c(C(F)(F)F)c1`, the call in assay [1] was inactive. Further, the AC50 in assay [2] was 31.4 µM (active).

As to `CCOC(=O)C(O)(c1ccc(Cl)cc1)c1ccc(Cl)cc1`, the compound was called inactive in assay [1]. In addition, the AC50 in assay [2] was 1.71 µM (active).

In the case of `CCCN(CCC)N=O`, the call in [1] and in assay [2] was inactive.

As to `c1cc2ccc3cccc4ccc(c1)c2c34`, in assay [1], the call was inactive. In assay [2], the concentration at half-maximal activity (AC50) was 13.5 µM (active).

In the case of `Oc1ccc(C(c2ccc(O)cc2)(C(F)(F)F)C(F)(F)F)cc1`, the figures for the AC50 in assay [1] and in assay [2] were 52.8 µM (active) and 18.1 µM (active), respectively.

On to `O=C(O)C(F)(F)C(F)(F)C(F)(F)C(F)(F)C(F)(F)C(F)(F)C(F)(F)C(F)(F)F`, for which, in assay [1], the result was inactive. Besides, the AC50 in assay [2] is 53.7 µM (active).

Turning to `Oc1c(Cl)c(Cl)c(Cl)c(Cl)c1Cl`, the compound was called inactive in [1]. The concentration at half-maximal activity (AC50) in [2] is 0.806 µM (active).

For the compound `C[C@]12CCC(=O)C=C1CC[C@@H]1[C@@H]2CC[C@@]2(C)[C@H]1CC[C@]2(C)O`, in [1], the outcome was inactive. The concentration at half-maximal activity (AC50) in assay [2] was 24.4 µM (active).

For the compound `CCSC(=O)N(CC)C1CCCCC1`, the call in [3], in assay [4], in assay [5], in [6], in assay [7] and in assay [8] was inactive. Further, the compound was classed as inactive in assay [10], in [2], in [11], in assay [12], in assay [13] and in assay [14]. In assay [9], the AC50 is 3.97 µM (active).

On to `CC(C)(c1ccccc1)c1ccc(O)cc1`, for which the compound was classed as inactive in [1]. Also, the AC50 in assay [2] is 4.83 µM (active).

Turning to `c1ccc(-c2ccccc2)cc1`, the compound was classed as inactive in [1] and in assay [2]. Moreover, the AC50 in [2] was 4.5 µM (active).

A word on the AC50: it is the midpoint of the concentration-response curve, whichever way the signal moves.
